Assay outcomes (PubChem BioAssay)
Shown are actives, neighbours in structure and some others; about 0.52% of the full set was active somewhere.
S aureus helic = inhibitors of S. aureus replicative helicase, primary screen, biochemical, fluorescence unwinding readout; inhibition, % (test concentration not listed); replicative DNA helicase (DnaC/DnaB), Staphylococcus aureus; purified S. aureus helicase, fluorescence unwinding assay; AID 485395, 2010; 120,000 tested, 0.05% active; in the data active = inhibition above about 25%, passing the limit was not always enough
Sa growth inh = S. aureus growth inhibition at 42 and 30 °C, primary screen, LtaS inhibitor project, RN4220, two temperatures. OD600, 20 h, 42 °C; stronger effect = lower value. relative growth, % (test concentration not listed). 170,000 tested, 0.53% active;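 active = relative growth at most 50% at the other temperature and 20+ points below 30 °C, or under 10% at both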
Hits are given with their value; . = inactive; / = not tested or not shown.

SMILES	S aureus helic	Sa growth inh
CN1/C(=C/C=C/c2oc3ccccc3[n+]2C)Oc2ccccc21	.	-1.0
O=C(c1ccccc1Cl)n1cnc2ccccc21	.	.
CC(C)(C)c1cc(C(c2ccccn2)N2CCCC2)cc(C(C)(C)C)c1O (configuration not stated)	.	.
CN(C)c1ccc(/C=N/n2cnnc2)cc1	.	.
COC(=O)c1c(C)[nH]c(C(=O)CN(C)Cc2cccc(OC)c2)c1C	.	.
N#Cc1ccc(CSc2ncc3ccccn23)cc1	.	.
O=C1c2ccccc2C(=O)c2c1oc1c3c(ccc21)OCN(Cc1ccccc1)C3	.	.
Cc1cc(F)ccc1NC(=O)c1cc2sccc2n1Cc1ccc(Cl)cc1	.	.
CC(C)(C)c1ccc(C(=O)Nc2ccc(S(N)(=O)=O)cc2)cc1	.	2.7
Cc1ccc(S(=O)(=O)N(C#N)c2nc(N(C)C)nc(N(C)C)n2)cc1	.	.
O=c1c2c(nc3cc(-c4ccccc4)[nH]n13)CCC2	.	.
CO[C@H]1C=CO[C@@]2(C)Oc3c(C)c(O)c4c(O)c(c5c(nc6cc(C)ccn65)c4c3C2=O)NC(=O)C(C)=CC=C[C@H](C)[C@H](O)[C@@H](C)[C@@H](O)[C@@H](C)[C@H](OC(C)=O)[C@@H]1C	/	.
Cc1ccc(NC2=NCCOC2)cc1	.	/
Cc1ccc(C(=O)c2ccc(N3CCOCC3)c(F)c2)cc1	.	.
O=C1NC(=O)c2ccc3c4c(ccc1c24)C(=O)N(c1ccccc1)C3=O	.	5.5
O=c1c2c(nc3c(-c4ccccc4)c[nH]n13)CCC2	.	0.1
C(=N\n1cnnc1)/c1ccc(N(c2ccccc2)c2ccccc2)cc1	.	1.4
CCCCN1COc2ccc3c4c(oc3c2C1)C(=O)c1ccccc1C4=O	51	.
O=C(c1ccc(S(=O)(=O)N2CCCc3ccccc32)s1)N1CCCC1	.	.
CN(Cc1ccccc1)S(=O)(=O)c1ccc(NC(=O)c2nc(S(C)(=O)=O)ncc2Cl)cc1	.	6.2
CC(=O)N1CCN(C(=O)Nc2c[nH]c3ccccc23)CC1	.	6.1
NC(=O)c1ccc(-c2cccc(C(F)(F)F)c2)o1	.	.
CC(=O)N1c2ccccc2N(C)C(=O)C1(C)C	.	.
Cc1nc2c(C(=O)NCCc3ccc(Cl)cc3)c[nH]n2c(=O)c1Cc1ccc(Cl)cc1	/	1.2
NNc1ccc(Cl)c(Cl)c1	.	.
SMILES	S aureus helic	Sa growth inh
Cc1ccc(-c2nc3cccc(C)n3c2Nc2ccc3c(c2)OCO3)o1	/	2.2
Cc1ccc2c(c1)NCC(C(=O)N1CCN(C)CC1)O2 (configuration not stated)	/	.
O=C(NCCN1CCCC1)c1ccc(F)cc1	.	.
CCNc1nc(Cl)nc(N(C)C#N)n1	.	.
CN(Cc1ccccc1)C(=O)C1CCCN1S(=O)(=O)c1ccc2c(c1)CCCC(=O)N2 (configuration not stated)	.	.
Cc1ccc(O)cc1	/	.
CS(=O)(=O)c1ncc(Cl)c(C(=O)NCc2ccccc2)n1	.	.
N/C(Cc1ccc(-c2csnn2)cc1)=N\OC(=O)C1CC1	.	.
O=C(O)C1N(Cc2ccccc2)CCCN1Cc1ccccc1	.	.
O=C1CC(c2cccc(C(F)(F)F)c2)C2=C(CCCC2=O)N1 (configuration not stated)	.	.
COc1cc(NC(=O)CN2CCCCCC2=O)c(OC)cc1Cl	.	.
O=C(Cn1cnnn1)Nc1ccc(Sc2ccc(Br)cc2)cc1	.	.
CCCCn1cnc2cc(NCc3ccccc3Cl)ccc21	/	1.0
CC[C@H]1OC(=O)[C@H](C)[C@@H](O[C@H]2C[C@@](C)(OC)[C@@H](O)[C@H](C)O2)[C@H](C)[C@@H](O[C@@H]2O[C@H](C)C[C@H](N(C)C)[C@H]2O)C(C)(O)C[C@@H](C)CN(C)[C@H](C)[C@@H](O)[C@]1(C)O (some centres not stated)	/	-0.4
Cc1cccc(NC(=O)c2nc(S(C)(=O)=O)ncc2Cl)c1	/	1.0
Cc1noc(-c2cc3cc(Br)ccc3oc2=O)n1	.	.
CC(C)NC(=O)CC1(C(=O)O)CCCC1	.	.
CCOC(=O)CCC(=O)O[C@H]1[C@H](O[C@@H]2[C@@H](C)[C@H](O[C@H]3C[C@@](C)(OC)[C@@H](O)[C@H](C)O3)[C@@H](C)C(=O)O[C@H](CC)[C@@](C)(O)[C@H](O)[C@@H](C)C(=O)[C@H](C)C[C@@]2(C)O)O[C@H](C)C[C@@H]1N(C)C	/	-0.8
COc1ccc(NC(=O)c2nc(S(C)(=O)=O)ncc2Cl)cc1Cl	.	.
CN(C)c1ccc(Nc2nc(-c3cccnc3)nc3ccccc23)cc1	.	0.2
Cc1cccc(C(=O)Nc2nc3c(s2)CCCC3)c1	/	.
c1ccc2c(c1)N1CCN2CC1	.	.
CCOC(=O)c1c(-c2ccccc2)csc1N	.	.
O=C(NCCN1CCOCC1)Nc1c[nH]c2ccccc2c1=O	.	.
NNc1ccc2c(Cl)cc(Cl)c(O)c2n1	.	4.2
Nc1nc(=S)nc(Cc2ccc3c(c2)CCC3)[nH]1	.	45
Cc1[nH]n2c(=O)cc(-c3ccccc3Cl)nc2c1-c1ccccc1	/	.
c1csc(-c2noc(-c3ccno3)n2)c1	/	.
